Laboratory results taken from publication PMC7819943, “Rice protein-binding microarrays: a tool to detect cis-acting elements near promoter regions in rice”.
The full ranking holds about 68,000 sequences; the median of “fluorescence intensity (a.u.)” is about 9,100, and the highest 2% start at about 16,000. What follows is part of a selection rich in the highest values, with near analogues and random picks from the rest.

These sequences were tested against OsWRKY34 (Oryza sativa, UniProt Q0JBA9 1-250) (assay: protein-binding microarray (RPBM); PBS, 2% BSA, 51.3 ng/ul salmon testes DNA, 50 uM zinc acetate, 200 nM TF, 25 C, 1 h; high values mean tight binding). Conditions: protein: recombinant; tags: N-terminal polyhistidine and DsRed monomer fusion (pET32a); label: CyDye5-dUTP incorporated in the synthesized complementary strand; 3' TTTTT single-stranded linker to array surface; dsDNA, one strand shown.
OsWRKY34, sequence (Q0JBA9 entry or part of it): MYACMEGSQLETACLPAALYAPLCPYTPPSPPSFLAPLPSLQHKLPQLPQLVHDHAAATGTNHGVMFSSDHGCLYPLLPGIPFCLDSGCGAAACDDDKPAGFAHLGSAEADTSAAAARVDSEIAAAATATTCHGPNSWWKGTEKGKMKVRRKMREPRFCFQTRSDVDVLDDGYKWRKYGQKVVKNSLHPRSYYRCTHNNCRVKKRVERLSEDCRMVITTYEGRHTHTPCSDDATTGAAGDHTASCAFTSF
How it was run: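 Transcription factors were made in E. coli BL21-CodonPlus as N-terminal fusions to a polyhistidine tag and DsRed, then purified on Ni–NTA. After primer extension with Cy5-dUTP and blocking with 2% BSA, a custom Agilent array was exposed for 1 h at 25 °C to 200 nM protein in PBS, 2% BSA, salmon testes DNA and 50 µM zinc acetate. Washed arrays were scanned on an Axon 4000B, and the binding signal is per-feature fluorescence intensity in arbitrary units.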
For “GTGTTGTGTTCATCTCCTTCGTTTACTTCTCTTCTCCTCTCGGAGTCACCTAGTGCAG”, the binding signal was 11500 fluorescence intensity (a.u.). “ACCCACCACAACCAGTGATCAGACACCACCTACCGCGCGCCGGAGTCACCTAGTGCAG” was tested, and the binding signal was 8330 fluorescence intensity (a.u.). With “GTGGGATTCGCCTGCTTGCTTGCTGGGGCCTTGGGAAATGCGGAGTCACCTAGTGCAG” the binding signal was 8230 fluorescence intensity (a.u.). For “CTATAGGTGGATTTTTAGGGACTCACCCGTAAAAACAGGTCGGAGTCACCTAGTGCAG”, the binding signal was 26800 fluorescence intensity (a.u.). With “CTCCATATTTTAATGTATGCCGCCGTTGACTTTTTGTTTACGGAGTCACCTAGTGCAG” the binding signal was 20200 fluorescence intensity (a.u.). With “CTAAAAGTCAATCCACGCCACCATCGATCTCTCTATCCAACGGAGTCACCTAGTGCAG” the binding signal was 9440 fluorescence intensity (a.u.). With “GGCTGGTTTGGTTGGTTGAGAATACCTTTTCTTTTTCCTTCGGAGTCACCTAGTGCAG” the binding signal was 29100 fluorescence intensity (a.u.). In the case of “CCCGTCGATCCACCGCGGGGACAAGCTCTAGATCTCTCTCCGGAGTCACCTAGTGCAG”, the binding signal is reported as 8440 fluorescence intensity (a.u.). With “GGCGCTTTATTCAATTGGTCCGCTCTCGGTCTCCTGCACGCGGAGTCACCTAGTGCAG” the binding signal was 8270 fluorescence intensity (a.u.). For “GGGGCGGAGATCTGGGAGGAGGAGGAGGAGGTGGTGGTGGCGGAGTCACCTAGTGCAG”, the binding signal was 14500 fluorescence intensity (a.u.). In the case of “AACCATCATGACCGGCTACCACTAAGCTGCGCCTGTCTACCGGAGTCACCTAGTGCAG”, the binding signal is reported as 8700 fluorescence intensity (a.u.). “ATGCTCGATCACATGCTTAATTCTTAGCTTTGTCCTAGTTCGGAGTCACCTAGTGCAG” was tested, and the binding signal was 8230 fluorescence intensity (a.u.). In the case of “CTTGGTTTTCTTGATTTCTTGGGTTCTTGGCTACTGGGGCCGGAGTCACCTAGTGCAG”, the binding signal is reported as 9490 fluorescence intensity (a.u.). With “GAGCTGGGGTGGTGTTTGTTTGTGGGTGTGTTTGTGTGCTCGGAGTCACCTAGTGCAG” the binding signal was 15900 fluorescence intensity (a.u.). In the case of “TACCGGTTAAAACGCCCAAGTCAGTGGCTCTCGTCCTCCTCGGAGTCACCTAGTGCAG”, the binding signal is reported as 8860 fluorescence intensity (a.u.). With “TGTTTGACGCCGTTGACTTTTTAGCACATGTTTGACCGTTCGGAGTCACCTAGTGCAG” the binding signal was 43600 fluorescence intensity (a.u.). With “TCTTTTTTCCATCCATCTTTTTTTCGCCGTTCTTTCCGGTCGGAGTCACCTAGTGCAG” the binding signal was 8220 fluorescence intensity (a.u.). In the case of “GTTTTAAAATGGTTGACACCGTTGACTTTTTAGCACGTGTCGGAGTCACCTAGTGCAG”, the binding signal is reported as 30100 fluorescence intensity (a.u.). With “CCCGAACCCACCACCTCCGCCCATTTCCGCCTCCTCTCGACGGAGTCACCTAGTGCAG” the binding signal was 9190 fluorescence intensity (a.u.). “TCCCAAACCCCGCGCCGCCTCTTACCGCTTCGCGTCAGCTCGGAGTCACCTAGTGCAG” was tested, and the binding signal was 8490 fluorescence intensity (a.u.). With “GTTGGGGTTCGTCGTCTTGGTCTTGGGTCTTCTTCGTCCCCGGAGTCACCTAGTGCAG” the binding signal was 11600 fluorescence intensity (a.u.). For “TCACCACTGCTGCTCTCGCTGCCGTCCTTGTTCTTCGCGCCGGAGTCACCTAGTGCAG”, the binding signal was 8110 fluorescence intensity (a.u.). In the case of “GGGTGTAATTTTTGTTTTACATGTACGGAATTTTTTACTCCGGAGTCACCTAGTGCAG”, the binding signal is reported as 10800 fluorescence intensity (a.u.). For “GGGTGCTGGGGCTTTGGCTGCCTTGACTTGGATTGCCTTCCGGAGTCACCTAGTGCAG”, the binding signal was 8640 fluorescence intensity (a.u.). For “CTCTGACCATATATCACGTTCTACGTCCAGGTCAAATCACCGGAGTCACCTAGTGCAG”, the binding signal was 8730 fluorescence intensity (a.u.). In the case of “CCGTGTTGTCGTTCCTCCAAATTTGTACCGTTTTCCCTCTCGGAGTCACCTAGTGCAG”, the binding signal is reported as 8770 fluorescence intensity (a.u.). In the case of “GGCTGGGTGTTACAACTTTGTCCAAAACATCAATAATTATCGGAGTCACCTAGTGCAG”, the binding signal is reported as 8610 fluorescence intensity (a.u.). For “ACCCACCCACCCACCCGGTCTGTCTCCTAACCCCGGTCGCCGGAGTCACCTAGTGCAG”, the binding signal was 12600 fluorescence intensity (a.u.). For “TGGTGGGTGCATTGTTGTTCACATTCCGGATCCCTGCATCCGGAGTCACCTAGTGCAG”, the binding signal was 9220 fluorescence intensity (a.u.). “ACGCTTGGTGGGGTGGGGTGGTGCTGGTGCCATGAACTGCCGGAGTCACCTAGTGCAG” was tested, and the binding signal was 22300 fluorescence intensity (a.u.). For “CAAAACAGAAGAGCCAGGTTAGTTTAGTTGGTCATATTCACGGAGTCACCTAGTGCAG”, the binding signal was 8310 fluorescence intensity (a.u.). For “AAACGTATGGCTGCTCTCTCTCTGCTGATGATCTCTCTCTCGGAGTCACCTAGTGCAG”, the binding signal was 8180 fluorescence intensity (a.u.). With “TCCGTCCCTGCAGTCACCTTATTGGTCAAATTTTAAATATCGGAGTCACCTAGTGCAG” the binding signal was 13400 fluorescence intensity (a.u.). For “ATTCTCTCTTCTGTGTTTCCTTTTTGAGATACTTCATTTTCGGAGTCACCTAGTGCAG”, the binding signal was 9340 fluorescence intensity (a.u.). “TATTGGTTTTTGTTTCTGGTGCCACGTCTGCGGCCAAAAACGGAGTCACCTAGTGCAG” was tested, and the binding signal was 9220 fluorescence intensity (a.u.). “GGAACGGCCAGCGGCGGCGGCGGGTAGGGTGGGGTGGGGCCGGAGTCACCTAGTGCAG” was tested, and the binding signal was 21600 fluorescence intensity (a.u.). In the case of “GTTTGACACCGTGGACTTTTTTAAATATGTTTGACCATTCCGGAGTCACCTAGTGCAG”, the binding signal is reported as 11800 fluorescence intensity (a.u.). For “CGCCGCCATTTCCGCCTCTTCTTCTCTTAAACAAAAAGCCCGGAGTCACCTAGTGCAG”, the binding signal was 10200 fluorescence intensity (a.u.). In the case of “TTCTCTCTCTATCTCTCATTTATATATTTAATATATTTGTCGGAGTCACCTAGTGCAG”, the binding signal is reported as 9250 fluorescence intensity (a.u.). In the case of “TAGAGGTGGGCGGTAGGGGCTATTTCTGCAATTTTTTGGTCGGAGTCACCTAGTGCAG”, the binding signal is reported as 9680 fluorescence intensity (a.u.). For “TGTTTGACACCATTGACTTTTTAGTATGTGTTTGACCATTCGGAGTCACCTAGTGCAG”, the binding signal was 13200 fluorescence intensity (a.u.). With “TTTTGGGGATAGATTTGCGCTTTTGGTGGGTGGGTTTGGGCGGAGTCACCTAGTGCAG” the binding signal was 14200 fluorescence intensity (a.u.).
